Source: PubChem BioAssay (EPA / NIEHS)
Inconclusive results are not listed. Calls of active or inactive are those of the source. Rule for the calls: active = hit-call score of the fitted dose curve at least 0.9, where 1 is the maximum; inconclusive = response in the unintended direction; inactive = score below 0.9.

Molecular target: human Retinoid X Receptor beta (RXRb), RXRB (gene 6257) (UniProt P28702)
Assay: ATG_RXRb_TRANS: Attagene TRANS-FACTORIAL HepG2 Assay for human Retinoid X Receptor beta (RXRb) (AID 2283013)
Method: ATG_TRANS is a cell-based, multiplexed-readout assay that uses HepG2, a human liver cell line, with measurements taken at 24 hours after chemical dosing in a 24-well plate.ATG_RXRb_TRANS is one of 30 assay component(s) measured or calculated from the ATG_TRANS assay. It is designed to make measurements of mRNA induction, a form of inducible reporter, as detected with fluorescence intensity signals by Reverse transcription polymerase chain reaction (RT-PCR) and Capillary electrophoresis technology.Data from the assay component ATG_RXRb_TRANS was analyzed into 1 assay endpoint. This assay endpoint, ATG_RXRb_TRANS, was analyzed in the positive analysis fitting direction relative to DMSO as the negative control and baseline of activity. Using a type of inducible reporter, measures of mRNA for gain-of-signal activity can be used to understand the reporter gene at the transcription factor-level as they relate to the gene RXRB. Furthermore, this assay endpoint can be referred to as a primary readout, because this assay has produced multiple assay endpoints where this one serves a reporter gene function. To generalize the intended target to other relatable targets, this assay endpoint is annotated to the nuclear receptor intended target family, where the subfamily is non-steroidal.
Human liver HepG2 cells are transiently transfected with multiple reporter transcription units (MRTUs) in 6-well plates using FuGene 6 reagent (Roche; 3 ml FuGene/1 mg DNA). The MRTU constructs are regulated by a cis-regulating element (promoter). […] A major difference between the CIS and TRANS system is that in CIS activities of endogenous TFs are measured, whereas the TRANS assay evaluates changes in activities of exogenous, chimeric NR-Gal4 proteins. […] At the end of 24 hour incubation, total RNA was isolated using TriZol reagent (Invitrogen). The isolated RNA is then reverse-transcribed using oligo(dT) primer and Mo-MLV reverse transcriptase (Invitrogen) with DNAse I (Ambion) treatment for 30 min. The one-tenth of the produced cDNA was amplified by PCR using Taq DNA polymerase (Invitrogen) and two reporter sequence-specific primers. The PCR products were fluorescently labeled by primer extension with 6-arboxyfluorescein (6-FAM) 5'-labeled reporter sequence-specific primer (2 min at 95 C, 20 s at 68 C and 10 min at 72 C) and these products were digested with 5U of HpaI (New England Biolabs) for 2h at 37 C. The fragments were purified using Qiaquick PCR columns (Qiagen), analyzed on an ABI 3130xL genetic analyzer (Applied Biosystems) with peak positions identified by using a set of X-rhodamine (ROX)-labeled MapMarker1000 molecular weight standards (BioVentures). The raw capillary electrophoresis data was processed using Attagraph software (Attagene).

Sequence of human Retinoid X Receptor beta (RXRb), RXRB (gene 6257) (P28702 whole entry, looked up): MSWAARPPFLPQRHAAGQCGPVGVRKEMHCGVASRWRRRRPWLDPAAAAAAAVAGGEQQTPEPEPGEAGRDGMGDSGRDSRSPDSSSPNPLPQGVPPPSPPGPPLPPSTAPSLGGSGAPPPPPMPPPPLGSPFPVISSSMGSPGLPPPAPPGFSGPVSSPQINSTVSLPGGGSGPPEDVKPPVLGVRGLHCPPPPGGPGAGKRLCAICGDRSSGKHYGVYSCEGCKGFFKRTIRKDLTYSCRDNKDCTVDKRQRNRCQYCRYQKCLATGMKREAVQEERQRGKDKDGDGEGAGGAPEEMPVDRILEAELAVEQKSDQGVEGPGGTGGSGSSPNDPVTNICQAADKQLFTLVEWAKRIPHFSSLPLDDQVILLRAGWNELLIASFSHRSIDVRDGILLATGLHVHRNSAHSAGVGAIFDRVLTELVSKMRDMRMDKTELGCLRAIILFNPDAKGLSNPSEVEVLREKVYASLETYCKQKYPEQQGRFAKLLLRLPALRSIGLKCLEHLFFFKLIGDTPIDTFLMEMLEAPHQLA

SMILES | AC50 | outcome
CC(C)c1ccc2cc(C(C)C)ccc2c1 | 20.8 µM (active) | 
COc1cc(C)ccc1C(C)C | 100 µM (active) | 
C=C(C)CCO | 63.9 µM (active) | 
C(=CC=Nc1ccccc1)C=CNc1ccccc1 |  | inactive
CCC(CO)CO |  | inactive
OCCCS |  | inactive
CC(C)(C)C(=O)CCc1ccc(Cl)cc1 |  | inactive
O=C1CCCCCN1SSN1CCCCCC1=O |  | inactive
NC(=O)C1CO1 (stereo not given) |  | inactive
Oc1ccc(Cl)cc1Cc1cc(Cl)ccc1O | 6.46 µM (active) | 
O=P(O)(O)Oc1ccccc1 |  | inactive
CCN(CC#N)c1cccc(C)c1 |  | inactive
CCCC(C)CCC(C)=O (stereo not given) |  | inactive
FC(F)=C(F)OC(F)(F)C(F)(F)C(F)(F)F |  | inactive
O=S(=O)(O)c1ccc2cc(O)c(S(=O)(=O)O)cc2c1 |  | inactive
[Cl][Bi]([Cl])([c]1ccccc1)([c]1ccccc1)[c]1ccccc1 | 1.04 µM (active) | 
CCc1c(C(=O)O)c(=O)cnn1-c1ccc(Cl)cc1 |  | inactive
C=CC(=O)NC(C)(C)CS(=O)(=O)O |  | inactive
O=C1CCCC1 |  | inactive
CCOc1ccc(N)c([N+](=O)[O-])c1 |  | inactive

SMILES | AC50 | outcome
CCCc1ccc(OC)cc1 |  | inactive
O=C(O)CCCC[C@@H]1SC[C@@H]2NC(=O)N[C@@H]21 |  | inactive
CCOc1nc(F)cc2nc(S(=O)(=O)Nc3c(Cl)cccc3C(=O)OC)nn12 |  | inactive
O=[N+]([O-])C1(Br)COCOC1 |  | inactive
Nc1ccc(-c2ccc(F)cc2)cc1 |  | inactive
CN(C)c1ccc(N=Nc2ccccc2C(=O)O)cc1 |  | inactive
CC(C)C1=CC2=CC[C@@H]3[C@](C)(CCC[C@@]3(C)C(=O)O)[C@H]2CC1 |  | inactive
COc1ccc([C@@H]2CC(=O)c3c(O)cc(O[C@@H]4O[C@H](CO[C@@H]5O[C@@H](C)[C@H](O)[C@@H](O)[C@H]5O)[C@@H](O)[C@H](O)[C@H]4O)cc3O2)cc1OC |  | inactive
O=S(=O)(O)CC(O)CCl (stereo not given) |  | inactive
CCC(C)OC(=O)c1ccc(O)cc1 (stereo not given) | 70.8 µM (active) | 
Cc1ccc(C(C)(C)C)cc1 |  | inactive
CN(C)c1ccc(C(=N)c2ccc(N(C)C)cc2)cc1 |  | inactive
CC(=O)NS(=O)(=O)c1ccc(N)cc1 |  | inactive
Cc1ccc(N)c([N+](=O)[O-])c1 |  | inactive
[Cl][Nd]([Cl])[Cl] |  | inactive
CCC(=O)Oc1ccc(/C(CC)=C(\CC)c2ccc(OC(=O)CC)cc2)cc1 | 2.92 µM (active) | 
C=CC(C)(CCC=C(C)C)OC(=O)CC(C)C (stereo not given) | 30.5 µM (active) | 
CC(=O)c1ccc2c(c1)CCCC2 | 42.9 µM (active) | 
CC(=O)[C@@]1(O)CC[C@H]2[C@@H]3C[C@H](C)C4=CC(=O)C=C[C@]4(C)[C@@]3(F)[C@@H](O)C[C@@]21C |  | inactive
OC1CCCCCCCCCCC1 | 44.6 µM (active) | 
